# PubChem BioAssay AID624117 (National Center for Advancing Translational Sciences (NCATS), 2012)
# Inconclusive results are not listed. Unmarked numbers belong to inactive results. Active and inactive are the calls of the source. Calls come from the whole dose curve; as a rule, active = well fitted curve in the direction sought with a large enough effect; inconclusive = small, poorly fitted or top-dose-only effect, or another doubt; inactive = no such curve, though single readings can be large or run the other way.
# Assay: qHTS Assay for Rab9 Promoter Activators: Hit Validation Using Renilla Luciferase Read-Out; for activation (negative = inhibition): % of control where 0% means no effect
# Conditions: Huh7 NPC1 promoter Renilla luciferase reporter, 24 h; series mostly up to 76.9 µM; activation (negative = inhibition): at the top concentration
# Source text: Niemann Pick Type C (NPC) is a rare neurodegenerative lipidosis that is characterized by lipid storage in the endosomal/lysosomal system. Treatment modalities for this devastating disease are currently non-existent due to the severe obstacles associated with accessing the central nervous system with proteins or genes. The majority of mutations causing NPC disease are missense mutations that are distributed throughout the length of the NPC1 protein, with the most prevalent being the I1061T allele. Although NPC1 mutant proteins may be functional, they are typically trapped in the ER due to misfolding. […] We have developed and optimized a cell based renilla luciferase reporter assay in 1536 well format for the identification of up-regulators of the mutant NPC1 promoter. This assay presents data on the validation of hits from the primary screen, which used a firefly luciferase read-out. NIH Chemical Genomics Center [NCGC] NIH Molecular Libraries Probe Production centers Network [MLPCN] MLPCN Grant: MH089375 Assay Submitter (PI): Yiannis A. Ioannou
# Huh7 cells stably expressing NPC promoter-luciferase will be seeded at 1,500 cells/well in 5 uL in 1,536-well white opaque plates with 23 nL/well of compound in DMSO solution. The assay plates will be incubated at 37 deg C for 24 hours, after which 3 uL/well BriteLite plus luciferase detection reagent mixture (Perkin Elmer) will be added. Luminescence signal will be measured in a ViewLux plate reader (Perkin Elmer) after a 10 minute incubation at the room temperature.
# Potency is the fitted concentration of half-maximal effect.
Compound,activation (negative = inhibition) [%],Potency
COc1ccc(C2(CNC(=O)/C=C/c3ccco3)CCCC2)cc1OC,2.65,–
COC(=O)Nc1nc2ccc(Br)cc2s1,-6.1,–
CN(C)C(=O)[C@H]1C[C@H]1[C@@H](O)[C@H](CO)NC(=O)[C@H](COCc1ccccc1)NC(=O)OC(C)(C)C,-12,–
COCc1cc(C)nc(N/N=C/c2ccc(-c3ccc(Cl)cc3[N+](=O)[O-])o2)c1C#N,-12.3,–
CCCCc1cc(=O)oc2cc(OCC(=O)N3CCOCC3)ccc12,-1.07,–
Cc1ccc(NC(=O)c2cccc(N3C(=O)CCC3=O)c2)nc1,-4.93,–
Cc1noc(/C=C/N(C)C)c1S(=O)(=O)N1CCCC(C(=O)N2CCCCC2)C1 (stereo not given),-7.89,–
CN(C)/C=N/c1c(C#N)cnn1-c1nc2ccccc2s1,-3.73,–
COc1ccc(-n2c(N)c(C(=O)NCc3ccco3)sc2=S)cc1,-2.97,–
CCCCCCOc1ccc(OC(=O)c2cccnc2)cc1,–,2.07 µM (active)
O=C(CCN1C(=O)c2ccccc2C1=O)Nc1ccc(-c2nc3ccccc3s2)cc1,-11.4,–
Cc1cccc(N2CCN(C(=S)c3ccccc3)CC2)c1,1.13,–
C=CCOC(=O)N1CCN(c2cccc(C(F)(F)F)c2)CC1,-2.4,–
COc1cccc(CNC(=O)CN(c2cc(C)cc(C)c2)S(=O)(=O)c2c(C)noc2C)c1,26.9,–
COc1ccccc1CNC(=O)COc1ccc(C)cc1,3.98,–
COC(=O)c1sccc1NC(=S)OC,-7.79,–
Cc1ccc(NC(=O)c2c(O)c3ccccc3n(C)c2=O)nc1,10.5,–
Nc1ccc(C(=O)Nc2ccccc2N)cc1,–,8.23 µM (active)
O=C(CCc1cccc(Cl)c1)NC1CCCN(Cc2ccccc2F)C1 (stereo not given),-8.65,–
O=C(CSc1ncccn1)Nc1cccc2ccccc12,-0.278,–

Compound,activation (negative = inhibition) [%],Potency
COC(=O)c1ccccc1NC(=O)c1ccc(-c2ccc(Br)cc2)o1,-44.9,–
S=C1NCN(CCc2ccccc2)CN1Cc1ccccc1,-2.18,–
Brc1ccccc1-c1nnc(CSc2nnc3sc4ccccc4n23)o1,-3.13,–
O=S(=O)(c1cccs1)N1CCN(c2ncccn2)CC1,-5.33,–
COc1ccc(-c2csc(Nc3ncccn3)n2)cc1C,-0.405,–
Cc1ccc2nc(Nc3ccc(Cl)cc3)c3nncn3c2c1,-1.87,–
Cc1ccc(C#N)c(SCC(=O)Nc2nccs2)n1,-0.351,–
CC1CC(C)CN(CC(=O)N2CCOCC2)C1 (stereo not given),-13.3,–
O=C(CSc1nnc(-c2ccccn2)o1)Nc1ccccc1Cl,-3.21,–
CC(C)(C)C(=O)N/C(N)=N/c1nc2ccccc2o1,-72.9,–
CCOC(=O)c1ccc(NC(=O)Oc2cc(C)c(Cl)cc2C(C)C)cc1,-2.91,–
CCOc1cc(C(=O)N=c2sccn2C)ccc1OC(F)F,4.68,–
COc1ccc(NC(=O)CSc2ccc([N+](=O)[O-])cc2)cc1S(=O)(=O)N1CCOCC1,11.6,–
NCCOc1ccccc1-c1ccccc1,-3.48,–
O=C(Nc1ccc(-c2nc3cccnc3s2)cc1)c1ccc(Cl)nc1,-1.72,–
COc1ccc([N+](=O)[O-])cc1COc1ccc2c(-c3ccccc3)cc(=O)oc2c1,3.67,–
CC(=O)NC(CCCN1C(=O)c2ccccc2C1=O)c1nnn(C)n1 (stereo not given),2.21,–
O=C(O)C1=CC[C@@H](c2ccc(Cl)cc2)N(S(=O)(=O)c2ccc(Cl)cc2)[C@H]1c1ccccc1,1.45,–
Cc1nn(CCCC(=O)NCc2ccc(F)cc2)c(C)c1[N+](=O)[O-],-2.28,–
Cc1ccc(C(=O)c2cncc(Br)c2)cc1,7.59,–
